Positions count from the first letter of the chain named.
Columns and labels:
Test in all cases: PBM; 200 nM protein, PBS
Details in all cases: dsDNA, one strand shown
HOXC10 [1] = biological target: HOXC10 (Homo sapiens, UniProt Q9NYD6 254-340)
ALX3 [2] = biological target: ALX3 (Homo sapiens, UniProt O95076 139-225, N203Q)
HOXC10 [3] = biological target: HOXC10 (Homo sapiens, UniProt Q9NYD6 254-340, K271E)
ALX3 [4] = biological target: ALX3 (Homo sapiens, UniProt O95076 139-225)
ALX3 [5] = biological target: ALX3 (Homo sapiens, UniProt O95076 139-225, L168Q)
ALX3 [6] = biological target: ALX3 (Homo sapiens, UniProt O95076 139-225, L168V)
ALX3 [7] = biological target: ALX3 (Homo sapiens, UniProt O95076 139-225, N203S)
ALX4 [8] = biological target: ALX4 (Homo sapiens, UniProt Q9H161 200-286)
ALX4 [9] = biological target: ALX4 (Homo sapiens, UniProt Q9H161 200-286, Q225E)
HOXA2 [10] = biological target: HOXA2 (Homo sapiens, UniProt O43364 129-215, R185T)
HOXA2 [11] = biological target: HOXA2 (Homo sapiens, UniProt O43364 129-215, R185K)
HOXA2 [12] = biological target: HOXA2 (Homo sapiens, UniProt O43364 129-215, Y150S)
HOXA2 [13] = biological target: HOXA2 (Homo sapiens, UniProt O43364 129-215)
HOXD13 [14] = biological target: HOXD13 (Homo sapiens, UniProt P35453 263-343, T313R)
HOXD13 [15] = biological target: HOXD13 (Homo sapiens, UniProt P35453 263-343)
HOXD13 [16] = biological target: HOXD13 (Homo sapiens, UniProt P35453 263-343, T313A)
PITX2 = PITX2 (Homo sapiens, UniProt Q99697 72-157)
HOXC9 = HOXC9 (Homo sapiens, UniProt P31274 178-260, R222W)
NKX2-6 [17] = biological target: T1, NKX2-6 (Homo sapiens, UniProt A6NCS4 118-204)
T1 sequence: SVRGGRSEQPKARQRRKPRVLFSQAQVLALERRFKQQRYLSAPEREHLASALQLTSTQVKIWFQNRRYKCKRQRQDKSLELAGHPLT

NKX2-6 [18] = biological target: T2, NKX2-6 (Homo sapiens, UniProt A6NCS4 118-204, F151L)
T2 sequence: T1 sequence with F34L

Sequence of HOXD13 (Homo sapiens, UniProt P35453 263-343, T313A) (P35453 263-343 T313A): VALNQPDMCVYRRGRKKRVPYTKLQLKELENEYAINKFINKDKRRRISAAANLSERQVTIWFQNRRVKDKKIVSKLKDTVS
Sequence of HOXC10 (Homo sapiens, UniProt Q9NYD6 254-340) (Q9NYD6 254-340): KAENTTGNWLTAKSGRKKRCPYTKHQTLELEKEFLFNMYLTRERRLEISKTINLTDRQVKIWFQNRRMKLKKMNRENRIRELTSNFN
Sequence of HOXC10 (Homo sapiens, UniProt Q9NYD6 254-340, K271E) (Q9NYD6 254-340 K271E): as the sequence (Q9NYD6 254-340) above, with K18E counted along it
Sequence of HOXD13 (Homo sapiens, UniProt P35453 263-343) (P35453 263-343): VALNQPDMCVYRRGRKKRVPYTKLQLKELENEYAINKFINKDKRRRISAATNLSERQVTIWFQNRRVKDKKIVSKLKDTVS
Sequence of HOXD13 (Homo sapiens, UniProt P35453 263-343, T313R) (P35453 263-343 T313R): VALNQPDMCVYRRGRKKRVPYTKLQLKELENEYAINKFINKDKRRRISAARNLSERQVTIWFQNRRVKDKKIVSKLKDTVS
Sequence of ALX4 (Homo sapiens, UniProt Q9H161 200-286, Q225E) (Q9H161 200-286 Q225E): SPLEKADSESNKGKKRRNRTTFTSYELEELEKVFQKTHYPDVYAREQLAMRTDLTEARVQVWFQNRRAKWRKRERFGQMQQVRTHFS
Sequence of ALX4 (Homo sapiens, UniProt Q9H161 200-286) (Q9H161 200-286): as the sequence (Q9H161 200-286 Q225E) above, with E26Q counted along it
Sequence of HOXA2 (Homo sapiens, UniProt O43364 129-215, Y150S) (O43364 129-215 Y150S): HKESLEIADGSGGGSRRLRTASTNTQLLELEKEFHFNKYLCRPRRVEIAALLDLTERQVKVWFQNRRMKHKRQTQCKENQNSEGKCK
Sequence of HOXC9 (P31274 178-260 R222W): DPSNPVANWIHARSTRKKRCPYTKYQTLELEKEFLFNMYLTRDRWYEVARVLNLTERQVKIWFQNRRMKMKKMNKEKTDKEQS
Sequence of HOXA2 (Homo sapiens, UniProt O43364 129-215) (O43364 129-215): as the sequence (O43364 129-215 Y150S) above, with S22Y counted along it
Sequence of ALX3 (Homo sapiens, UniProt O95076 139-225, N203Q) (O95076 139-225 N203Q): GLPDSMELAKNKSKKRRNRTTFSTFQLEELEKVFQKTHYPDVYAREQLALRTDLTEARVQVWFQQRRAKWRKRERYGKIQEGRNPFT
Sequence of HOXA2 (Homo sapiens, UniProt O43364 129-215, R185K) (O43364 129-215 R185K): as the sequence (O43364 129-215 Y150S) above, with S22Y, R57K counted along it
Sequence of ALX3 (Homo sapiens, UniProt O95076 139-225, L168Q) (O95076 139-225 L168Q): as the sequence (O95076 139-225 N203Q) above, with L30Q, Q65N counted along it
Sequence of ALX3 (Homo sapiens, UniProt O95076 139-225, L168V) (O95076 139-225 L168V): as the sequence (O95076 139-225 N203Q) above, with L30V, Q65N counted along it
Sequence of ALX3 (Homo sapiens, UniProt O95076 139-225) (O95076 139-225): as the sequence (O95076 139-225 N203Q) above, with Q65N counted along it
Sequence of HOXA2 (Homo sapiens, UniProt O43364 129-215, R185T) (O43364 129-215 R185T): as the sequence (O43364 129-215 Y150S) above, with S22Y, R57T counted along it
Sequence of ALX3 (Homo sapiens, UniProt O95076 139-225, N203S) (O95076 139-225 N203S): as the sequence (O95076 139-225 N203Q) above, with Q65S counted along it

GGTTATAC
binding signal (HOXC10 [1]): 10.8 upbm affinity estimate (log intensity, higher = more binding, comparable within an allelic series)

CGAAGGGC
binding signal (HOXC10 [1]): 9.97 upbm affinity estimate (log intensity, higher = more binding, comparable within an allelic series)
binding signal (ALX3 [2]): 7.68 upbm affinity estimate (log intensity, higher = more binding, comparable within an allelic series)
binding signal (HOXC10 [3]): 10.1 upbm affinity estimate (log intensity, higher = more binding, comparable within an allelic series)
binding signal (ALX3 [4]): 7.61 upbm affinity estimate (log intensity, higher = more binding, comparable within an allelic series)
binding signal (ALX3 [5]): 7.69 upbm affinity estimate (log intensity, higher = more binding, comparable within an allelic series)
binding signal (ALX3 [6]): 7.8 upbm affinity estimate (log intensity, higher = more binding, comparable within an allelic series)
binding signal (ALX3 [7]): 7.67 upbm affinity estimate (log intensity, higher = more binding, comparable within an allelic series)

ATGCATAA
binding signal (HOXC10 [1]): 11.2 upbm affinity estimate (log intensity, higher = more binding, comparable within an allelic series)
binding signal (ALX4 [8]): 10.3 upbm affinity estimate (log intensity, higher = more binding, comparable within an allelic series)
binding signal (ALX4 [9]): 9.57 upbm affinity estimate (log intensity, higher = more binding, comparable within an allelic series)
binding signal (HOXC10 [3]): 10.9 upbm affinity estimate (log intensity, higher = more binding, comparable within an allelic series)

CGCCCCCC
binding signal (HOXC10 [1]): 9.91 upbm affinity estimate (log intensity, higher = more binding, comparable within an allelic series)
binding signal (HOXA2 [10]): 6.85 upbm affinity estimate (log intensity, higher = more binding, comparable within an allelic series)
binding signal (HOXA2 [11]): 9.91 upbm affinity estimate (log intensity, higher = more binding, comparable within an allelic series)
binding signal (HOXC10 [3]): 9.87 upbm affinity estimate (log intensity, higher = more binding, comparable within an allelic series)
binding signal (HOXA2 [12]): 10.3 upbm affinity estimate (log intensity, higher = more binding, comparable within an allelic series)
binding signal (HOXA2 [13]): 6.92 upbm affinity estimate (log intensity, higher = more binding, comparable within an allelic series)

AGCGCTTG
binding signal (HOXC10 [1]): 10 upbm affinity estimate (log intensity, higher = more binding, comparable within an allelic series)
binding signal (ALX4 [8]): 7.96 upbm affinity estimate (log intensity, higher = more binding, comparable within an allelic series)
binding signal (ALX4 [9]): 8.27 upbm affinity estimate (log intensity, higher = more binding, comparable within an allelic series)
binding signal (HOXC10 [3]): 10.1 upbm affinity estimate (log intensity, higher = more binding, comparable within an allelic series)

GGAGGCCC
binding signal (HOXC10 [1]): 10 upbm affinity estimate (log intensity, higher = more binding, comparable within an allelic series)
binding signal (HOXD13 [14]): 9.34 upbm affinity estimate (log intensity, higher = more binding, comparable within an allelic series)
binding signal (HOXD13 [15]): 9.46 upbm affinity estimate (log intensity, higher = more binding, comparable within an allelic series)
binding signal (HOXC10 [3]): 9.99 upbm affinity estimate (log intensity, higher = more binding, comparable within an allelic series)
binding signal (HOXD13 [16]): 9.59 upbm affinity estimate (log intensity, higher = more binding, comparable within an allelic series)

CAGCGCCC
binding signal (HOXC10 [1]): 9.88 upbm affinity estimate (log intensity, higher = more binding, comparable within an allelic series)
binding signal (HOXC10 [3]): 9.95 upbm affinity estimate (log intensity, higher = more binding, comparable within an allelic series)

CCGAACTC
binding signal (HOXC10 [1]): 9.95 upbm affinity estimate (log intensity, higher = more binding, comparable within an allelic series)
binding signal (HOXC10 [3]): 10 upbm affinity estimate (log intensity, higher = more binding, comparable within an allelic series)

AGGCTTCC
binding signal (HOXC10 [1]): 10.1 upbm affinity estimate (log intensity, higher = more binding, comparable within an allelic series)
binding signal (HOXC10 [3]): 10.1 upbm affinity estimate (log intensity, higher = more binding, comparable within an allelic series)

GAGCTGCC
binding signal (HOXC10 [1]): 9.9 upbm affinity estimate (log intensity, higher = more binding, comparable within an allelic series)
binding signal (HOXC10 [3]): 9.88 upbm affinity estimate (log intensity, higher = more binding, comparable within an allelic series)

GCGGTGCC
binding signal (HOXC10 [1]): 10 upbm affinity estimate (log intensity, higher = more binding, comparable within an allelic series)
binding signal (HOXC10 [3]): 10 upbm affinity estimate (log intensity, higher = more binding, comparable within an allelic series)

AATAATAG
binding signal (HOXC10 [1]): 11.5 upbm affinity estimate (log intensity, higher = more binding, comparable within an allelic series)
binding signal (HOXC10 [3]): 11.2 upbm affinity estimate (log intensity, higher = more binding, comparable within an allelic series)

AAGCCTGG
binding signal (HOXC10 [1]): 10.1 upbm affinity estimate (log intensity, higher = more binding, comparable within an allelic series)
binding signal (HOXC10 [3]): 10 upbm affinity estimate (log intensity, higher = more binding, comparable within an allelic series)

ATAGATGA
binding signal (HOXC10 [1]): 10.8 upbm affinity estimate (log intensity, higher = more binding, comparable within an allelic series)
binding signal (HOXC10 [3]): 10.8 upbm affinity estimate (log intensity, higher = more binding, comparable within an allelic series)

GGTCCGCA
binding signal (HOXC10 [1]): 10 upbm affinity estimate (log intensity, higher = more binding, comparable within an allelic series)
binding signal (HOXC10 [3]): 10 upbm affinity estimate (log intensity, higher = more binding, comparable within an allelic series)

AACCTGCC
binding signal (HOXC10 [1]): 10.1 upbm affinity estimate (log intensity, higher = more binding, comparable within an allelic series)
binding signal (PITX2): 7.89 upbm affinity estimate (log intensity, higher = more binding, comparable within an allelic series)
binding signal (HOXC10 [3]): 10.1 upbm affinity estimate (log intensity, higher = more binding, comparable within an allelic series)

CTTTCTTC
binding signal (HOXC10 [1]): 9.98 upbm affinity estimate (log intensity, higher = more binding, comparable within an allelic series)
binding signal (HOXC10 [3]): 10.1 upbm affinity estimate (log intensity, higher = more binding, comparable within an allelic series)

CTCTCCGA
binding signal (HOXC10 [1]): 9.99 upbm affinity estimate (log intensity, higher = more binding, comparable within an allelic series)
binding signal (HOXC10 [3]): 9.97 upbm affinity estimate (log intensity, higher = more binding, comparable within an allelic series)

GCCTAATA
binding signal (HOXC10 [1]): 11 upbm affinity estimate (log intensity, higher = more binding, comparable within an allelic series)
binding signal (HOXC10 [3]): 10.9 upbm affinity estimate (log intensity, higher = more binding, comparable within an allelic series)

CCGGTGAC
binding signal (HOXC10 [1]): 10 upbm affinity estimate (log intensity, higher = more binding, comparable within an allelic series)
binding signal (HOXC10 [3]): 10 upbm affinity estimate (log intensity, higher = more binding, comparable within an allelic series)

ACATAAGT
binding signal (HOXC10 [1]): 10.9 upbm affinity estimate (log intensity, higher = more binding, comparable within an allelic series)
binding signal (PITX2): 9.71 upbm affinity estimate (log intensity, higher = more binding, comparable within an allelic series)
binding signal (HOXC10 [3]): 10.8 upbm affinity estimate (log intensity, higher = more binding, comparable within an allelic series)

ATAAAAAT
binding signal (HOXC10 [1]): 12.2 upbm affinity estimate (log intensity, higher = more binding, comparable within an allelic series)
binding signal (HOXD13 [14]): 10.7 upbm affinity estimate (log intensity, higher = more binding, comparable within an allelic series)
binding signal (HOXC10 [3]): 11.7 upbm affinity estimate (log intensity, higher = more binding, comparable within an allelic series)
binding signal (HOXC9): 11.2 upbm affinity estimate (log intensity, higher = more binding, comparable within an allelic series)

AAAGATAT
binding signal (HOXC10 [1]): 10.9 upbm affinity estimate (log intensity, higher = more binding, comparable within an allelic series)
binding signal (HOXD13 [15]): 10.8 upbm affinity estimate (log intensity, higher = more binding, comparable within an allelic series)
binding signal (HOXD13 [16]): 10.9 upbm affinity estimate (log intensity, higher = more binding, comparable within an allelic series)

GGGGCTAC
binding signal (HOXC10 [1]): 10.1 upbm affinity estimate (log intensity, higher = more binding, comparable within an allelic series)
binding signal (HOXC10 [3]): 10.1 upbm affinity estimate (log intensity, higher = more binding, comparable within an allelic series)

CCCGGGCG
binding signal (HOXC10 [1]): 10.1 upbm affinity estimate (log intensity, higher = more binding, comparable within an allelic series)
binding signal (HOXC10 [3]): 10.1 upbm affinity estimate (log intensity, higher = more binding, comparable within an allelic series)

CGTGAATA
binding signal (HOXC10 [1]): 10.7 upbm affinity estimate (log intensity, higher = more binding, comparable within an allelic series)
binding signal (HOXC10 [3]): 10.7 upbm affinity estimate (log intensity, higher = more binding, comparable within an allelic series)

ATTACAGG
binding signal (HOXC10 [1]): 11.1 upbm affinity estimate (log intensity, higher = more binding, comparable within an allelic series)
binding signal (HOXC10 [3]): 10.9 upbm affinity estimate (log intensity, higher = more binding, comparable within an allelic series)

AATTGCAA
binding signal (HOXC10 [1]): 11.1 upbm affinity estimate (log intensity, higher = more binding, comparable within an allelic series)
binding signal (HOXC10 [3]): 11 upbm affinity estimate (log intensity, higher = more binding, comparable within an allelic series)

GCTCCCGA
binding signal (HOXC10 [1]): 9.93 upbm affinity estimate (log intensity, higher = more binding, comparable within an allelic series)
binding signal (HOXC10 [3]): 10.1 upbm affinity estimate (log intensity, higher = more binding, comparable within an allelic series)

CCTTGCGA
binding signal (HOXC10 [1]): 10 upbm affinity estimate (log intensity, higher = more binding, comparable within an allelic series)
binding signal (HOXC10 [3]): 10.1 upbm affinity estimate (log intensity, higher = more binding, comparable within an allelic series)

GTCCCGCA
binding signal (HOXC10 [1]): 10.1 upbm affinity estimate (log intensity, higher = more binding, comparable within an allelic series)
binding signal (NKX2-6 [17]): 9.41 upbm affinity estimate (log intensity, higher = more binding, comparable within an allelic series)
binding signal (HOXC10 [3]): 10.1 upbm affinity estimate (log intensity, higher = more binding, comparable within an allelic series)
binding signal (NKX2-6 [18]): 9.36 upbm affinity estimate (log intensity, higher = more binding, comparable within an allelic series)

ATAACACC
binding signal (HOXC10 [1]): 11.1 upbm affinity estimate (log intensity, higher = more binding, comparable within an allelic series)
binding signal (HOXC10 [3]): 10.8 upbm affinity estimate (log intensity, higher = more binding, comparable within an allelic series)

AGGGCCAG
binding signal (HOXC10 [1]): 9.98 upbm affinity estimate (log intensity, higher = more binding, comparable within an allelic series)
binding signal (HOXC10 [3]): 10 upbm affinity estimate (log intensity, higher = more binding, comparable within an allelic series)

AAATAAAA
binding signal (HOXC10 [1]): 11.9 upbm affinity estimate (log intensity, higher = more binding, comparable within an allelic series)
binding signal (HOXC10 [3]): 11.1 upbm affinity estimate (log intensity, higher = more binding, comparable within an allelic series)

AATGCTAT
binding signal (HOXC10 [1]): 11 upbm affinity estimate (log intensity, higher = more binding, comparable within an allelic series)
binding signal (HOXC10 [3]): 10.9 upbm affinity estimate (log intensity, higher = more binding, comparable within an allelic series)

CCCGTAAA
binding signal (HOXC10 [1]): 11.3 upbm affinity estimate (log intensity, higher = more binding, comparable within an allelic series)
binding signal (HOXD13 [14]): 10.6 upbm affinity estimate (log intensity, higher = more binding, comparable within an allelic series)
binding signal (HOXD13 [15]): 11.9 upbm affinity estimate (log intensity, higher = more binding, comparable within an allelic series)
binding signal (HOXD13 [16]): 11.6 upbm affinity estimate (log intensity, higher = more binding, comparable within an allelic series)
